From PubChem BioAssay (Tox21) come the findings set out here.

Structures are written as SMILES. Inconclusive results are not listed. The source made the active and inactive calls. Calls come from the whole dose curve; as a rule, active = well fitted cell-killing curve with a large enough effect in the repeat runs; inconclusive = weak or mixed curves, or effect the other way; inactive = flat fitted curve, though single readings scatter.

The assay in a line: qHTS assay to identify small molecule antagonists of the retinoid acid receptor (RAR) signaling pathway - cell viability counter screen (AID 1159551). Note: nearly all actives have a fitted effect of over 35% in size. To be noted: C3RL4 cells viability, ATP luminescence (CellTiter-Glo), 6 h; series mostly up to 92.4 µM. The source says: U.S. Tox21 Program National Center for Advancing Translational Sciences [NCATS] NIH Chemical Genomics Center [NCGC] U.S. Environmental Protection Agency [EPA] National Institutes of Environmental Health Sciences [NIEHS] National Toxicology Program [NTP] U.S. Food and Drug Administration [FDA] Tox21 Assay Overview: All-trans Retinoic acid (atRA) is the potent natural metabolite of retinol and plays an important role in normal embryonic development and maintenance of cellular phenotype in adult animals. atRA is the activating ligand for the retinoic acid receptors (RARs) which form heterodimers with retinoid X receptors (RXRs) on the retinoic acid response element (RARE). Through activation of the RAR/RXRs nuclear receptors, atRA regulates the transcription of a large number of protein-coding genes and regulatory RNAs. Intracellular levels of atRA are controlled by the retinol signaling pathway (RSP) that regulates the biosynthesis and catabolism of atRA to maintain physiological levels. Chemicals that interfere with the RSP can cause abnormal intracellular levels of atRA and therefore are potential developmental toxicants. To assess compounds for the potential adverse effect on embryonic development through interfering with retinol signaling, a cell-based RARE luciferase reporter gene assay was used. C3RL4 cell line (OARSA/CFSAN/FDA, Laurel, MD) was used to screen Tox21 10K compound library for identifying inhibitors of the RSP. Also cytotoxicity was assessed by determining the viability of cells based on the quantitation of ATP.
Tox21 Assay Protocol Summary: C3RL4 cells were seeded at 1,000/well in 4 uL of assay medium into white solid 1,536-well tissue culture plates (Greiner Bio-One North America Inc. Monroe, NC) using a Multidrop Combi (Thermo Scientific, Waltham, MA) dispenser. After incubation at 37 C and 5% CO2 for an overnight, 23 nL of compounds dissolved in DMSO, positive control or DMSO only were transferred by a Pintool station (Kalypsys, San Diego, CA). One ul of 1 uM (final concentration) of Retinol was added right after the compound addition by using a Flying Reagent Dispenser (FRD) (Aurora Discovery, San Diego, CA). After 6 hr incubation at 37 C and 5% CO2, 5 uL of CellTiter-Glo reagent (Promega Corporation, Madison, WI) was added to each assay plate using an FRD. Luminescence was quantified on a ViewLux plate reader (PerkinElmer, Waltham, MA) after 30 min incubation at room temperature.
For orientation: Quantitative high-throughput screening tests each substance at several concentrations.
For `O=CN1CCCCC1`, the call was inactive.

Take `CCCCCCCCCCCCCC(=O)OCC`: the molecule was classed as inactive.

In the case of `CCOC(=O)CN1CCCC1=O`, the molecule was called inactive.

On to `CN1C(CCl)Nc2cc(Cl)c(S(N)(=O)=O)cc2S1(=O)=O` (stereo not given), for which the molecule was called inactive.

For `COc1cc(S(N)(=O)=O)cc(C(=O)O)c1OC`, the molecule was called inactive.

On to `CC(=O)SCC(CC(=O)c1ccc(C)cc1)C(=O)O` (stereo not given), for which the call was inactive.

`C/C(Cl)=C/CCl`: the outcome was inactive.

In the case of `O=C(OOC(=O)c1ccccc1)c1ccccc1`, the molecule was classed as inactive.

`C=CCOC(=O)CCCCCCCC`: the outcome was inactive.

Turning to `COc1cc2nc(N3CCN(C(=O)C4CCCO4)CC3)nc(N)c2cc1OC` (stereo not given), the molecule was classed as inactive.

For `COC(=O)c1ccc(C(=O)O)cc1`, the molecule was called inactive.

As to `CC(C)(O)CCCC1=CCC(C=O)CC1` (stereo not given), the result was inactive.

For the molecule `C[C@@H](CN1CC(=O)NC(=O)C1)N1CC(=O)NC(=O)C1`, the outcome was inactive.

For the molecule `Cc1ccc(OC(=O)CC(C)C)cc1`, the result was inactive.

As for `COc1cc(OC)cc(OC)c1`, the molecule was classed as inactive.

Regarding `Cc1ccc(N)nc1`, the result was inactive.

For the molecule `CCCCNCC`, the call was inactive.

Turning to `CC1(C)CC(N)CC(C)(C)N1`, the molecule was called inactive.

As for `Clc1ccc2c(c1)Nc1ccccc1S2`, the result was inactive.

As to `NNC(=O)OCc1ccccc1`, the molecule was called inactive.

As for `N[C@H]1C(O)O[C@H](CO)[C@@H](O)[C@@H]1O` (stereo not given in full), the result was inactive.

For the molecule `O=C[C@@H](O)[C@H](O)[C@H](O)CO`, the molecule was called inactive.

As to `Cc1ccc(S(=O)(=O)NC(=O)NN2CC3CCCC3C2)cc1` (stereo not given), the result was inactive.

Turning to `CN(C)CCc1c[nH]c2ccc(CS(=O)(=O)N3CCCC3)cc12`, the result was inactive.

As for `O=C(O)/C=C(\CC(=O)O)C(=O)O`, the outcome was inactive.

For `COc1ccc(Cl)cc1C`, the molecule was called inactive.

Take `O=C(O)P(=O)(O)O`: the outcome was inactive.

As for `COc1cc(NS(=O)(=O)c2ccc(N)cc2)ncn1`, the outcome was inactive.

As to `O=S(=O)(O)c1cc(I)c(O)c2ncccc12`, the result was inactive.

As to `CCCCCCCCOCCC#N`, the call was inactive.

As for `CC(=O)c1ccc(O)c(C(N)=O)c1`, the call was inactive.

On to `CC(=O)Nc1ccc(OCCOCCOc2ccc(NC(C)=O)cc2)cc1`, for which the result was inactive.

For `CCCc1ccc(O)c(OC)c1`, the result was inactive.

Turning to `CCc1ccc(CC)cc1`, the call was inactive.

With `Cc1ccc2cccnc2c1`, the outcome was inactive.

Regarding `CC(C)OC(=O)C(C(=O)OC(C)C)=C1SC=CS1`, the molecule was called inactive.

For the molecule `COc1cnc(NS(=O)(=O)c2ccc(N)cc2)nc1`, the molecule was classed as inactive.

As for `O=C(O)CCCCCCCCCC(=O)O`, the result was inactive.

As to `COc1ccc2cc(CCC(C)=O)ccc2c1`, the call was inactive.

Take `CCN1CCN(C(=O)N[C@@H](C(=O)N[C@@H]2C(=O)N3C(C(=O)O)=C(CSc4nnnn4C)CS[C@H]23)c2ccc(O)cc2)C(=O)C1=O`: the result was inactive.
